Results taken from the supplement of paper PMC10849652.
Targets with a hit are over-represented here; the source holds about 7,900 in all. About 0.6% of all pairs of compound and target were hits.

Experiments:
Assay in all cases: log2 fold change, soluble protein after heating vs DMSO (PISA); higher = thermal stabilisation; K562 cells, 10 uM, 30 min; active = over 0.2 and 3.5 SD of the protein, either way, in both replicates (recomputed)
[1] = compound: NC(=O)Nc1cc(-c2cccc(F)c2)sc1C(=O)N[C@H]1CCCNC1
Outline: (§1)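 K562 cells at 2×10^6 cells/mL were exposed to 10 μM compound for 30 min, then aliquots were heated for 3 min across 48°C-58°C, pooled, and extracted in PBS containing 0.5% NP-40 at 4°C. The supernatant after 21,000xg for 90 min was taken as soluble protein and measured by TMTpro 16plex LC-MS/MS with channel sums equalised. Thermal stability is reported relative to control samples, with values from duplicates. Fold changes are given on a log2 scale.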

[2] = compound: NC(=O)c1cnc(N[C@@H]2CCCC[C@@H]2N)nc1Nc1cccc(-n2nccn2)c1
Outline: as §1

[3] = compound: NC1(c2ccc(-c3nc4ccn5c(=O)[nH]nc5c4cc3-c3ccccc3)cc2)CCC1
Outline: as §1

[4] = compound: NCC(=O)Nc1ccc(-n2nc(C(F)(F)F)cc2-c2ccc3c(ccc4ccccc43)c2)cc1
Outline: as §1

entinostat = compound: Nc1ccccc1NC(=O)c1ccc(CNC(=O)OCc2cccnc2)cc1 [entinostat]
Outline: as §1

vorinostat = compound: O=C(CCCCCCC(=O)Nc1ccccc1)NO [vorinostat]
Outline: as §1

citarinostat = compound: O=C(CCCCCCNC(=O)c1cnc(N(c2ccccc2)c2ccccc2Cl)nc1)NO [citarinostat]
Outline: as §1

silmitasertib = compound: O=C(O)c1ccc2c(c1)nc(Nc1cccc(Cl)c1)c1ccncc12 [silmitasertib]
Outline: as §1

[5] = compound: O=C1NC(=O)C(c2cnc3ccccn23)=C1c1cn2c3c(cc(F)cc13)CN(C(=O)N1CCCCC1)CC2
Outline: as §1

[6] = compound: c1cc(OCCN2CCCCC2)cc(-c2n[nH]c3ccc(-c4nnc[nH]4)cc23)c1
Outline: as §1

Measured: log2 fold change

FAM177A1 isoform 2 (UniProt Q8N128)
inactive: [1] 0.047 | [2] -0.053 | [3] -0.023 | [4] -0.038 | entinostat 0.007 | vorinostat 0.072 | citarinostat 0.047 | silmitasertib 0.029 | [5] -0.089 | [6] 0.002

DNM2 (UniProt P50570)
Chain of UniProt P50570 (P50570 whole entry, looked up): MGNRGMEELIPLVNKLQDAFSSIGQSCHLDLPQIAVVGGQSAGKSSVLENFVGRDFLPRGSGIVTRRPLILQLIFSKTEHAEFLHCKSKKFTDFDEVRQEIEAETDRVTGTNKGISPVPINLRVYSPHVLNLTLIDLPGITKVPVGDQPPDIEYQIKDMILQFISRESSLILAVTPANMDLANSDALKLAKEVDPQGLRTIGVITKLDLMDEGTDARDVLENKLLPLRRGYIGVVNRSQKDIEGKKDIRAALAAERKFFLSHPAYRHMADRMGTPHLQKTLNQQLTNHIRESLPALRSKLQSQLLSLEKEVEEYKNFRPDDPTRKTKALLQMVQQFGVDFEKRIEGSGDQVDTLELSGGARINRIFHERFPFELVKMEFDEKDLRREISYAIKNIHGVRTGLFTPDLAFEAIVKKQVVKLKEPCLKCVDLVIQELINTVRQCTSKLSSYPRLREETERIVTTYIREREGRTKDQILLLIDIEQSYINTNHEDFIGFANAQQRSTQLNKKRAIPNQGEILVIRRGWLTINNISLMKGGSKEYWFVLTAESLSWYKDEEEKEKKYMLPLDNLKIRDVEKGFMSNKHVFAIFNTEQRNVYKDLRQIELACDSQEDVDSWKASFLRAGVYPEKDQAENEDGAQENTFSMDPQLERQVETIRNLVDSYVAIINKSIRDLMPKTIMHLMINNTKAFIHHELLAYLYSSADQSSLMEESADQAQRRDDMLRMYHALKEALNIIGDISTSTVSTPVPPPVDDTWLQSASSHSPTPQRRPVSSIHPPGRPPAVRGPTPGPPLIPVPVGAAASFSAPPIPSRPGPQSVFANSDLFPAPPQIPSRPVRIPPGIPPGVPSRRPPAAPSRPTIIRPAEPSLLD
inactive: [1] -0.019 | [2] -0.037 | [3] -0.153 | [4] -0.023 | entinostat 0.005 | vorinostat 0.03 | citarinostat 0.051 | silmitasertib -0.054 | [5] 0.008 | [6] -0.014

DDX5 (UniProt P17844)
Chain of UniProt P17844 (P17844 whole entry, looked up): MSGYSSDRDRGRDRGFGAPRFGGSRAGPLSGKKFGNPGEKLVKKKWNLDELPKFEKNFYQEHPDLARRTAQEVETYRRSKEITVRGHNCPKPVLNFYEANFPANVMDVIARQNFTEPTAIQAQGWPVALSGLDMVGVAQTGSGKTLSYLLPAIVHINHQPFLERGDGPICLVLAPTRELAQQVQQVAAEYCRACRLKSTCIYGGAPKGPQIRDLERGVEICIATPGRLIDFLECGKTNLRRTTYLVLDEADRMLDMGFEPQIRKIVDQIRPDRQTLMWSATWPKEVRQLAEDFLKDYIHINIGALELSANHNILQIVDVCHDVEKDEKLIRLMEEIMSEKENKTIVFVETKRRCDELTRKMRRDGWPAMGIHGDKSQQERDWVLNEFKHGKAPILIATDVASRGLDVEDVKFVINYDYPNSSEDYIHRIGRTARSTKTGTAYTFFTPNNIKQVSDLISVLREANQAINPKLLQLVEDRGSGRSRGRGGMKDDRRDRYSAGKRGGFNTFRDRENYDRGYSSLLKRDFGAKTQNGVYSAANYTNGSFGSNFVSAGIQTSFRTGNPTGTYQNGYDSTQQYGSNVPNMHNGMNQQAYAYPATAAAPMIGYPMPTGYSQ
inactive: [1] -0.139 | [2] -0.032 | [3] -0.21 | [4] -0.135 | entinostat 0.067 | vorinostat 0.073 | citarinostat 0.072 | silmitasertib -0.088 | [5] -0.158 | [6] -0.039

FAM3A (UniProt P98173)
active: [3] -0.21
inactive: [1] 0.022 | [2] -0.028 | [4] 0.006 | entinostat -0.097 | vorinostat -0.01 | citarinostat 0 | silmitasertib -0.015 | [5] 0.034 | [6] -0.028

DCUN1D1 (UniProt Q96GG9)
inactive: [1] -0.024 | [2] -0.048 | [3] -0.102 | [4] -0.01 | entinostat 0.016 | vorinostat 0.002 | citarinostat 0.054 | silmitasertib 0.002 | [5] -0.098 | [6] -0.02

DDB1 (UniProt Q16531)
inactive: [1] 0.027 | [2] -0.025 | [3] -0.024 | [4] -0.004 | entinostat -0.022 | vorinostat -0.021 | citarinostat 0.02 | silmitasertib -0.002 | [5] -0.018 | [6] -0.03

DHFR (UniProt P00374)
Chain of UniProt P00374 (P00374 whole entry, looked up): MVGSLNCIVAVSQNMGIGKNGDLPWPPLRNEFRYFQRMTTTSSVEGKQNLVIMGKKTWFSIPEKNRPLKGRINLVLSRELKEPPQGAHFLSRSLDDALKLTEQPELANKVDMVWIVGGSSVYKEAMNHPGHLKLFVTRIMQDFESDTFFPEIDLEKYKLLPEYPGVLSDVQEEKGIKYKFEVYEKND
active: [3] 0.849 | silmitasertib 0.57
inactive: [1] 0.095 | [2] 0.209 | [4] -0.139 | entinostat -0.02 | vorinostat 0.082 | citarinostat 0.042 | [5] 0.072 | [6] -0.048

DHRS7B (UniProt Q6IAN0)
inactive: [1] -0.099 | [2] 0.083 | [3] -0.012 | [4] 0.117 | entinostat -0.014 | vorinostat 0.16 | citarinostat 0.01 | silmitasertib -0.05 | [5] -0.113 | [6] 0.077

DNAAF2 (UniProt Q9NVR5)
inactive: [1] 0.039 | [2] 0.025 | [3] -0.042 | [4] -0.044 | entinostat -0.06 | vorinostat 0 | citarinostat -0.034 | silmitasertib 0.016 | [5] -0.003 | [6] -0.03

EXTL2 (UniProt Q9UBQ6)
inactive: [1] -0.051 | [2] -0.033 | [3] -0.018 | [4] 0.039 | entinostat -0.01 | vorinostat 0.019 | citarinostat -0.044 | silmitasertib -0.011 | [5] 0.003 | [6] -0.223

FADS1, A0A0A0MR51
inactive: [1] -0.041 | [2] -0.036 | [3] -0.074 | [4] 0.036 | entinostat -0.002 | vorinostat -0.105 | citarinostat -0.029 | silmitasertib 0.014 | [5] -0.15 | [6] -0.029

EEF1D isoform 2 (UniProt P29692)
inactive: [1] -0.02 | [2] -0.06 | [3] -0.034 | [4] -0.105 | entinostat 0.018 | vorinostat -0.02 | citarinostat 0.017 | silmitasertib 0.108 | [5] -0.001 | [6] -0.067

ERCC2 (UniProt P18074)
Chain of UniProt P18074 (P18074 whole entry, looked up): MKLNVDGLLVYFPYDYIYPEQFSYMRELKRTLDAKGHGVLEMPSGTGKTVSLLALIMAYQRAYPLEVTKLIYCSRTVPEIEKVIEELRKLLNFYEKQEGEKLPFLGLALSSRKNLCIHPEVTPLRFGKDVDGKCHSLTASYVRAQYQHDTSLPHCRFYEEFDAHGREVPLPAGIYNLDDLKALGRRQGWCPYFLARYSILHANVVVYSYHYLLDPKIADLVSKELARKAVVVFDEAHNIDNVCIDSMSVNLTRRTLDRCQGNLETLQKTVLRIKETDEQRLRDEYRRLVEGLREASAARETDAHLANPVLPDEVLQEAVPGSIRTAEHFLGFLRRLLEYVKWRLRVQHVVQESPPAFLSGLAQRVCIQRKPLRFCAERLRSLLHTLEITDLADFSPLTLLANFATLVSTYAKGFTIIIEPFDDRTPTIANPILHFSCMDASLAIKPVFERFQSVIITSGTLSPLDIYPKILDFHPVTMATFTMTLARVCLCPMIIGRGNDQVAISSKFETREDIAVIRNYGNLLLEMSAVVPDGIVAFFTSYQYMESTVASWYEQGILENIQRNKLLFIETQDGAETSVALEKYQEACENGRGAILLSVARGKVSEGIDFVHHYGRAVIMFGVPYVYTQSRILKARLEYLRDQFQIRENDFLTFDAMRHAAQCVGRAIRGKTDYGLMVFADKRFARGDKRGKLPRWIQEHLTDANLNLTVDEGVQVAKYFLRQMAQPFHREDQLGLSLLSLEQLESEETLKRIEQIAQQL
inactive: [1] -0.015 | [2] -0.011 | [3] -0.109 | [4] 0.004 | entinostat 0.014 | vorinostat 0.045 | citarinostat 0.103 | silmitasertib -0.052 | [5] -0.092 | [6] -0.039

EOGT (UniProt Q5NDL2)
inactive: [1] -0.008 | [2] -0.063 | [3] -0.045 | [4] -0.011 | entinostat 0.031 | vorinostat -0.092 | citarinostat -0.016 | silmitasertib 0.038 | [5] 0.009 | [6] -0.063

EEA1 (UniProt Q15075)
inactive: [1] 0.013 | [2] -0.014 | [3] 0.006 | [4] -0.014 | entinostat -0.023 | vorinostat 0.004 | citarinostat -0.001 | silmitasertib 0.015 | [5] 0.006 | [6] -0.043

DHPS (UniProt P49366)
Chain of UniProt P49366 (P49366 whole entry, looked up): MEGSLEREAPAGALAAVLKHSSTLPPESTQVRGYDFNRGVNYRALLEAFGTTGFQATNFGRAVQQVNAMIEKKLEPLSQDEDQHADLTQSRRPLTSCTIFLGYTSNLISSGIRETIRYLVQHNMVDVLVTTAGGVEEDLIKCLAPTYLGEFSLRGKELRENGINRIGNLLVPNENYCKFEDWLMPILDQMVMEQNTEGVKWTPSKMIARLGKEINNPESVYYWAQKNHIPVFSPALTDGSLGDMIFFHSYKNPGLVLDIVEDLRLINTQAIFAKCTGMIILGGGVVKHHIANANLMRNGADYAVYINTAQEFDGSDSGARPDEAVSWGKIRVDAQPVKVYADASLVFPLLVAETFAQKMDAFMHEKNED
inactive: [1] 0.01 | [2] 0.051 | [3] 0.014 | [4] 0.053 | entinostat -0.045 | vorinostat 0.04 | citarinostat 0.022 | silmitasertib -0.013 | [5] 0.08 | [6] -0.026

EVC2 (UniProt Q86UK5)
inactive: [1] -0.074 | [2] -0.129 | [3] 0.013 | [4] -0.268 | entinostat 0.004 | vorinostat -0.071 | citarinostat 0.024 | silmitasertib -0.042 | [5] 0.024 | [6] -0.114

DIP2A (UniProt Q14689)
inactive: [1] -0.056 | [2] 0.007 | [3] -0.356 | [4] 0.017 | entinostat 0.002 | vorinostat 0.031 | citarinostat 0.043 | silmitasertib 0.1 | [5] -0.016 | [6] 0.004

DHX36 (UniProt Q9H2U1)
active: [6] -0.283
inactive: [1] 0 | [2] 0.025 | [3] -0.028 | [4] 0.056 | entinostat -0.003 | vorinostat -0.028 | citarinostat 0.014 | silmitasertib 0.009 | [5] 0.11

CUTA isoform 2 (UniProt O60888)
inactive: [1] -0.022 | [2] 0.153 | [3] 0.013 | [4] 0.063 | entinostat 0.019 | vorinostat -0.005 | citarinostat 0.113 | silmitasertib -0.031 | [5] -0.132 | [6] -0.046

CYP51A1 (UniProt Q16850)
Chain of UniProt Q16850 (Q16850 whole entry, looked up): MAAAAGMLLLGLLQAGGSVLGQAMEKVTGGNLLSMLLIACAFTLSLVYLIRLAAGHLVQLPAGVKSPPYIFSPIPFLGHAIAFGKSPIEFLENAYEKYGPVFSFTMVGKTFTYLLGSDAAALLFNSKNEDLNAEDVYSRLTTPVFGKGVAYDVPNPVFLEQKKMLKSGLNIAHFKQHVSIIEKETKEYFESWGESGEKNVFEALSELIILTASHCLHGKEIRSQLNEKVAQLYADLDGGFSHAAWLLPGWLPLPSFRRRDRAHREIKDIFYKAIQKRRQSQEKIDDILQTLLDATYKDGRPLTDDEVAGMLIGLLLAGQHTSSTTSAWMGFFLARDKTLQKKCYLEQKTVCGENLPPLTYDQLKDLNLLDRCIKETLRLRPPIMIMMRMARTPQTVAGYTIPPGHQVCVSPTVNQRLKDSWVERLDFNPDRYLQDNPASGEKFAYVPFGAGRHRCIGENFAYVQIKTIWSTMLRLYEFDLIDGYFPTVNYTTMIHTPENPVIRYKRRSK
active: [5] 0.964
inactive: [1] -0.018 | [2] -0.004 | [3] 0.024 | [4] -0.033 | entinostat -0.045 | vorinostat 0.119 | citarinostat 0.006 | silmitasertib 0.001 | [6] -0.112

CTSH (UniProt P09668)
Chain of UniProt P09668 (P09668 whole entry, looked up): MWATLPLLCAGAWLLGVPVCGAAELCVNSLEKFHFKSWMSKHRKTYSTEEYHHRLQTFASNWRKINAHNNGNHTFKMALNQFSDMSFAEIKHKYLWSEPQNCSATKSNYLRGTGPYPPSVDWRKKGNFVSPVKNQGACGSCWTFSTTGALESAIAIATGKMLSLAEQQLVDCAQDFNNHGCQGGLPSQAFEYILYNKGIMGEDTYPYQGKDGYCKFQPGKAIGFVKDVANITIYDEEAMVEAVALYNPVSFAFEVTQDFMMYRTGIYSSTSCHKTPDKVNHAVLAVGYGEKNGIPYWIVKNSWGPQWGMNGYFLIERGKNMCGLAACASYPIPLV
inactive: [1] 0.012 | [2] 0.029 | [3] 0.032 | [4] 0.04 | entinostat -0.002 | vorinostat -0.01 | citarinostat -0.02 | silmitasertib 0.005 | [5] 0.022 | [6] 0.197

ECPAS (UniProt Q5VYK3)
inactive: [1] -0.009 | [2] -0.024 | [3] -0.169 | [4] -0.035 | entinostat 0.073 | vorinostat 0.077 | citarinostat 0.08 | silmitasertib 0.071 | [5] -0.038 | [6] -0.032

ESS2 (UniProt Q96DF8)
Chain of UniProt Q96DF8 (Q96DF8 whole entry, looked up): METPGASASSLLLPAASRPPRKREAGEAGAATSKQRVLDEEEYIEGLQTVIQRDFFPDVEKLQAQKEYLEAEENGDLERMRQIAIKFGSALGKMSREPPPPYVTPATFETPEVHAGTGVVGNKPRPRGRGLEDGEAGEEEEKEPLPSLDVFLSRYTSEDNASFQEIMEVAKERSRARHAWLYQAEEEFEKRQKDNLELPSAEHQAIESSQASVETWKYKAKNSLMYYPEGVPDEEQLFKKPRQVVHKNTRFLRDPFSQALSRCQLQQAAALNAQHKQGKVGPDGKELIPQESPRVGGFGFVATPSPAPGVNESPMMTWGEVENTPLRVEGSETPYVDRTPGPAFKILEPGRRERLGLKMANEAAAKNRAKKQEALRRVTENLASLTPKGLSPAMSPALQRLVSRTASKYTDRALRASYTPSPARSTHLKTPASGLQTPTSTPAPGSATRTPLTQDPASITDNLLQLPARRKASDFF
inactive: [1] 0.036 | [2] 0.048 | [3] -0.078 | [4] 0.069 | entinostat -0.027 | vorinostat -0.012 | citarinostat 0.014 | silmitasertib 0.04 | [5] 0.033 | [6] -0.017

DMAC1 (UniProt Q96GE9)
Chain of UniProt Q96GE9 (Q96GE9 whole entry, looked up): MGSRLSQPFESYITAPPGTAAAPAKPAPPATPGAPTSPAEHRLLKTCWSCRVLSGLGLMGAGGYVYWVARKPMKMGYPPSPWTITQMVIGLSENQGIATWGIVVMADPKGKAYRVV
inactive: [1] 0.136 | [2] 0.031 | [3] 0.015 | [4] -0.07 | entinostat -0.004 | vorinostat 0.019 | citarinostat -0.003 | silmitasertib -0.185 | [5] -0.427 | [6] 0.113

EXOC5 (UniProt O00471)
Chain of UniProt O00471 (O00471 whole entry, looked up): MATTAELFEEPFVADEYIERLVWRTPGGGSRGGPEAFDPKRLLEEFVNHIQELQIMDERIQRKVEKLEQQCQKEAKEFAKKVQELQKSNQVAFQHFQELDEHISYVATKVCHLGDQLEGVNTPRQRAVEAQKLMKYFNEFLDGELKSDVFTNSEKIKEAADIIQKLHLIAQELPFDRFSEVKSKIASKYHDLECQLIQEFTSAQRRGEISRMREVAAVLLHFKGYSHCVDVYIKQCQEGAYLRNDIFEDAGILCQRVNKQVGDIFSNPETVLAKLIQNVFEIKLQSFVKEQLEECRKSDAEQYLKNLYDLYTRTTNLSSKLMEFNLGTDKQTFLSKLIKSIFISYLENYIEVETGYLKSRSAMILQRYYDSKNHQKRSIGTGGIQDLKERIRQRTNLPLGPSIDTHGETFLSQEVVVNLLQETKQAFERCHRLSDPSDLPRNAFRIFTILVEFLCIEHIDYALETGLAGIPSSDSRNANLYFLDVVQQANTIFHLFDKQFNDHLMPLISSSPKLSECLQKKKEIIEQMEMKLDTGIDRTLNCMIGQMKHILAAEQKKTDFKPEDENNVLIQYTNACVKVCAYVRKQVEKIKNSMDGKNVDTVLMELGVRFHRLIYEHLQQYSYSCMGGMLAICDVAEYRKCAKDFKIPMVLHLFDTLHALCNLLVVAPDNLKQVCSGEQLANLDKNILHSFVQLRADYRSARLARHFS
inactive: [1] 0.01 | [2] -0.101 | [3] -0.222 | [4] -0.063 | entinostat 0.069 | vorinostat 0.086 | citarinostat 0.027 | silmitasertib 0.042 | [5] -0.02 | [6] -0.153

FAM118A (UniProt Q9NWS6)
inactive: [1] 0.052 | [2] -0.129 | [3] -0.351 | [4] 0.015 | entinostat 0.149 | vorinostat 0.054 | citarinostat -0.289 | silmitasertib 0.166 | [5] -0.088 | [6] 0.322

EGLN1 (UniProt Q9GZT9)
inactive: [1] 0.095 | [2] -0.016 | [3] -0.043 | [4] -0.029 | entinostat -0.009 | vorinostat 0.021 | citarinostat 0.034 | silmitasertib 0.024 | [5] 0.014 | [6] -0.178

DNAH11 (UniProt Q96DT5)
inactive: [1] -0.099 | [2] -0.064 | [3] 0.346 | [4] 0.044 | entinostat -0.032 | vorinostat -0.24 | citarinostat -0.213 | silmitasertib 0.197 | [5] -0.098 | [6] -0.09

DHCR7 (UniProt Q9UBM7)
inactive: [1] 0.08 | [2] 0.014 | [3] 0.239 | [4] -0.134 | entinostat 0.082 | vorinostat 0.03 | citarinostat -0.023 | silmitasertib -0.084 | [5] -0.04 | [6] -0.026
